The panel holds about 83,000 compounds, 20% with a hit somewhere; the sample as a whole holds those more often.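 Negative percent growth values reflect cell death: -40 means 40% of the cells present at the start died, and -100 means all died.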 Activity calls are given as the source filed them. Rule for the calls: active = growth percent below 10; inactive = the rest.
System: HL-60(TB) leukemia
Experiment: NCI-60 one-dose screen, 48 h (100 = growth as untreated, 0 = no growth, -100 = all killed)
Conditions: 10 µM unless noted

Compound | growth
COc1cc2ncnc(Nc3ccc(S(=O)(=O)Nc4cc(C)on4)cc3)c2cc1OCCCN1CCOCC1 | 101% (inactive)
COc1cnccc1-c1nc2ccc3[nH]ncc3c2c2c1CCCC2 | 35.1% (inactive)
Cc1cc2c(-c3nc4ccccn4c3N)c(O)c(O)cc2c(O)c1-c1c(C)cc2c(-c3nc4ccccn4c3N)c(O)c(O)cc2c1O | 9.95% (active)
O=c1oc2ccccc2c(Cl)c1Cl | 41.4% (inactive)
CCNC(=O)Oc1ccc(/C(=C(\C)c2ccc(Cl)cc2)c2ccc(OCCN3CCCCC3)cc2)cc1 | 16.8% (inactive)
Brc1cccc(-c2cc(-c3ccc4c(c3)OCCCO4)[nH]n2)c1 | 47.7% [25 µM] (inactive)
N=C(N)c1ccc(-c2ccc(-c3ccc(-c4cccs4)s3)s2)cc1 | 100% (inactive)
COc1cc(/C=C/C(=O)c2cccc(-n3cc(-c4ccccc4)[nH]c3=O)c2)ccc1O | 3.49% (active)
O=c1oc2ccc3ccccc3c2cc1-c1ccnc2[nH]c(=S)[nH]c(=O)c12 | 87.3% (inactive)
COc1ccc(S(=O)(=O)NCCCNc2cc(-c3c(-c4cccc(OC)c4)nc4sccn34)ccn2)cc1 | 32.7% (inactive)
N#Cc1c2c(c(N)[nH]c1=O)C(=O)NC2(O)c1ccccc1 (stereo not drawn) | 93.8% (inactive)
COc1cc(OC)c(/C=C/c2cc[n+](C)c3ccccc23)c(OC)c1 | -25.6% (active)
O=C1Nc2ccccc2/C1=C/C(=O)c1ccc(N2CCCC2)cc1 | -10.8% (active)
